# Laboratory results published in PubChem BioAssay.
# Results with a measured potency or affinity are listed apart. Results filed as inconclusive are left out. Active and inactive are the calls of the source.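 Rule for the calls, unless noted: active = signal drop whose fitted half-maximal concentration is at most twice the top valid dose, in every test run; inconclusive = mixed calls across runs, poor fit, or flat 30 to 70% inhibition; inactive = wrong direction, flat within 30%, or potency beyond limit.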
# Test: cytotoxicity in PAX8-dependent RMG-1 cells, dose response, cell-based, cherry-pick (AID 687029);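 note: cells exposed to compound for 96 hours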
# Conditions: RMG-1 viability, CellTiterGlo ATP luminescence, 96 h; series mostly up to 35 µM
row,Compound,outcome
1,O=c1c(Cl)c(Cl)cnn1-c1ccccc1,inactive
2,C#Cc1cc(N2CCN(C(=O)c3ccoc3)CC2)n2nc(-c3cccc(Cl)c3)cc2n1,inactive
3,C[C@H](CO)N1C[C@H](C)[C@@H](CN(C)S(=O)(=O)c2ccc(F)cc2)OCCCC[C@H](C)Oc2ccc(NS(=O)(=O)c3ccc(Cl)cc3)cc2C1=O,inactive
4,N#C[C@H]1[C@H](c2ccc(C#CC3CCCC3)cc2)[C@@H](CO)N1C(=O)Nc1ccc(F)cc1,inactive
5,CN(C[C@H]1N[C@@H](CO)[C@@H]1c1ccc(-c2cccnc2)cc1)C(=O)c1ccccc1,inactive
6,Cc1cc(C)c2nc(C)cc(N/N=C/c3ccc(O)cc3)c2c1,inactive
7,CC1OC(CC(=O)O)CC2=C1C(=O)c1c(O)cccc1C2=O (stereo not given),inactive
8,Cc1ccc(-n2nc(C)c(NC(=O)CCl)c2C)cc1C,inactive
9,O=C(C#Cc1ccccc1)c1ccco1,inactive
10,O=C(C[C@@H]1C/C=C/CC[C@H](Cc2ccc(F)cc2)C(=O)OC[C@@H](Cc2ccccc2)NC1=O)N[C@H](CO)Cc1ccccc1,inactive
11,Brc1ccc2nc(-c3ccc(CN4CCC(c5nc6ccccc6[nH]5)CC4)cc3)c(-c3ccccc3)nc2c1,inactive
12,Cc1nn(-c2ccccc2)c(Cl)c1CN(C(=O)CCl)c1ccc(Cl)cc1,inactive
13,O=c1c2ccccc2cnn1-c1nc2ccccc2[nH]1,inactive
14,COc1ccccc1N(C(=O)CCl)c1cn(C(C)=O)c2ccccc12,inactive
15,CC(OC(=O)c1ccc(S(C)(=O)=O)c([N+](=O)[O-])c1)C(=O)NC1C2CC3CC(C2)CC1C3 (stereo not given),inactive
16,OC(CNCC(c1ccc(Cl)cc1Cl)c1c[nH]c2ccccc12)c1ccccc1 (stereo not given),inactive
17,COC(=O)C1=C(C)N(Cc2ccc(C(F)(F)F)cc2)C(=NCc2ccccc2)NC1c1cccc(Cl)c1 (stereo not given),inactive
18,CC[C@@H](C)[C@H](CNC)NC[C@@H](Cc1cccc2ccccc12)NCCc1cccc(C(F)(F)F)c1,inactive
19,CC1CCN(c2ccc(-c3cccc(NC(=O)C(F)(F)F)c3)nn2)CC1,inactive
20,COc1ccc(-c2sc3ccccc3c2-c2ccc(OCCN(C)C)cc2)cc1,inactive

row,Compound,outcome
1,COc1ccc(C#Cc2ccc([C@H]3[C@@H](CO)N4CCCCN(C(=O)Nc5cccc(F)c5)C[C@H]34)cc2)cc1,inactive
2,C=CCOc1ccccc1CN(C(=O)CCl)c1ccc2c(c1)OCO2,inactive
3,NC1=CC(=O)C(=O)c2cccnc21,inactive
4,COc1ccc(C2C(O)C(c3c[nH]c4ccccc34)=NN2C(=O)CCl)cc1 (stereo not given),inactive
5,CN1CCN(CCCNC(=O)c2ccc(/C=C3\Oc4ccccc4N(Cc4ccc(Cl)cc4)C3=O)cc2)CC1,inactive
6,C[C@H]1CN([C@@H](C)CO)C(=O)c2c(c3ccccc3n2C)-c2ccccc2CO[C@H]1CN(C)S(=O)(=O)c1ccc([N+](=O)[O-])cc1,inactive
7,O=c1cc(-c2ccc(O)cc2)oc2ccc3ccccc3c12,inactive
8,O=c1c(Br)c(Br)cnn1-c1ccccc1,inactive
9,COc1ccc(/C=N/Nc2cc(C)nc3ccc(Br)cc23)cc1,inactive
10,COc1ccc(NC(=O)c2cc([N+](=O)[O-])ccc2O)cc1,inactive
11,COc1cc(/C=N/Nc2nc(Nc3ccc(C)cc3)nc(-n3nc(C)cc3C)n2)cc(OC)c1OC,inactive
12,Cc1cc(=O)n2c3c(c4c(cc13)c(CN(C)C)cc(=O)n4C)OC2,inactive
13,COc1ccc(N(C(=O)CCl)C(C(=O)NC2CCCCC2)c2cccnc2)cc1 (stereo not given),inactive
14,N#C[C@@H]1[C@H](c2ccc(C#CC3CCCC3)cc2)[C@H](CO)N1C(=O)Nc1ccc(F)cc1,inactive
15,O=C(Nc1ccc2nc3n(c(=O)c2c1)CCCCC3)c1cc([N+](=O)[O-])ccc1F,inactive
16,CCC[C@H](CN[C@@H](CNC)[C@H](C)CC)NCCc1cc(C(F)(F)F)cc(C(F)(F)F)c1,inactive
17,COc1ccc(N(C(=O)CCl)C(C(=O)NCCc2ccccc2)c2cccs2)cc1Cl (stereo not given),inactive
18,CCS(=O)(=O)c1ncc(Cl)c(C(=O)Nc2ccc(S(=O)(=O)N(C)c3ccccc3)cc2)n1,inactive
19,COc1cccc(NC(=O)Nc2nc(-c3ccc(OC)c(OC)c3)cs2)c1,inactive
20,OCC1OC(n2cnc3c(NCc4ccco4)ncnc32)C(O)C1O (stereo not given),inactive

# Test: cytotoxicity in IOSE-T80 ovarian epithelial cells, dose response, selectivity assay for PAX8 inhibitor project, cell-based, cherry-pick (AID 687032;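 active = fitted half-maximal concentration for viability loss no higher than twice the top valid dose, in every repeat run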;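 note: cells exposed to compound for 96 h before reading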)
# Conditions: CellTiterGlo ATP luminescence, 96 h; series mostly up to 35 µM
row,Compound,outcome
1,O=c1c(Cl)c(Cl)cnn1-c1ccccc1,inactive
2,C#Cc1cc(N2CCN(C(=O)c3ccoc3)CC2)n2nc(-c3cccc(Cl)c3)cc2n1,inactive
3,C[C@H](CO)N1C[C@H](C)[C@@H](CN(C)S(=O)(=O)c2ccc(F)cc2)OCCCC[C@H](C)Oc2ccc(NS(=O)(=O)c3ccc(Cl)cc3)cc2C1=O,inactive
4,N#C[C@H]1[C@H](c2ccc(C#CC3CCCC3)cc2)[C@@H](CO)N1C(=O)Nc1ccc(F)cc1,inactive
5,CN(C[C@H]1N[C@@H](CO)[C@@H]1c1ccc(-c2cccnc2)cc1)C(=O)c1ccccc1,inactive
6,Cc1cc(C)c2nc(C)cc(N/N=C/c3ccc(O)cc3)c2c1,inactive
7,CC1OC(CC(=O)O)CC2=C1C(=O)c1c(O)cccc1C2=O (stereo not given),inactive
8,Cc1ccc(-n2nc(C)c(NC(=O)CCl)c2C)cc1C,inactive
9,O=C(C#Cc1ccccc1)c1ccco1,inactive
10,O=C(C[C@@H]1C/C=C/CC[C@H](Cc2ccc(F)cc2)C(=O)OC[C@@H](Cc2ccccc2)NC1=O)N[C@H](CO)Cc1ccccc1,inactive
11,Brc1ccc2nc(-c3ccc(CN4CCC(c5nc6ccccc6[nH]5)CC4)cc3)c(-c3ccccc3)nc2c1,inactive
12,Cc1nn(-c2ccccc2)c(Cl)c1CN(C(=O)CCl)c1ccc(Cl)cc1,inactive
13,O=c1c2ccccc2cnn1-c1nc2ccccc2[nH]1,inactive
14,COc1ccccc1N(C(=O)CCl)c1cn(C(C)=O)c2ccccc12,inactive
15,CC(OC(=O)c1ccc(S(C)(=O)=O)c([N+](=O)[O-])c1)C(=O)NC1C2CC3CC(C2)CC1C3 (stereo not given),inactive
16,OC(CNCC(c1ccc(Cl)cc1Cl)c1c[nH]c2ccccc12)c1ccccc1 (stereo not given),inactive
17,COC(=O)C1=C(C)N(Cc2ccc(C(F)(F)F)cc2)C(=NCc2ccccc2)NC1c1cccc(Cl)c1 (stereo not given),inactive
18,CC[C@@H](C)[C@H](CNC)NC[C@@H](Cc1cccc2ccccc12)NCCc1cccc(C(F)(F)F)c1,inactive
19,CC1CCN(c2ccc(-c3cccc(NC(=O)C(F)(F)F)c3)nn2)CC1,inactive
20,COc1ccc(-c2sc3ccccc3c2-c2ccc(OCCN(C)C)cc2)cc1,inactive

row,Compound,outcome
1,COc1ccc(C#Cc2ccc([C@H]3[C@@H](CO)N4CCCCN(C(=O)Nc5cccc(F)c5)C[C@H]34)cc2)cc1,inactive
2,C=CCOc1ccccc1CN(C(=O)CCl)c1ccc2c(c1)OCO2,inactive
3,NC1=CC(=O)C(=O)c2cccnc21,inactive
4,COc1ccc(C2C(O)C(c3c[nH]c4ccccc34)=NN2C(=O)CCl)cc1 (stereo not given),inactive
5,CN1CCN(CCCNC(=O)c2ccc(/C=C3\Oc4ccccc4N(Cc4ccc(Cl)cc4)C3=O)cc2)CC1,inactive
6,C[C@H]1CN([C@@H](C)CO)C(=O)c2c(c3ccccc3n2C)-c2ccccc2CO[C@H]1CN(C)S(=O)(=O)c1ccc([N+](=O)[O-])cc1,inactive
7,O=c1cc(-c2ccc(O)cc2)oc2ccc3ccccc3c12,inactive
8,O=c1c(Br)c(Br)cnn1-c1ccccc1,inactive
9,COc1ccc(/C=N/Nc2cc(C)nc3ccc(Br)cc23)cc1,inactive
10,COc1ccc(NC(=O)c2cc([N+](=O)[O-])ccc2O)cc1,inactive
11,COc1cc(/C=N/Nc2nc(Nc3ccc(C)cc3)nc(-n3nc(C)cc3C)n2)cc(OC)c1OC,inactive
12,Cc1cc(=O)n2c3c(c4c(cc13)c(CN(C)C)cc(=O)n4C)OC2,inactive
13,COc1ccc(N(C(=O)CCl)C(C(=O)NC2CCCCC2)c2cccnc2)cc1 (stereo not given),inactive
14,N#C[C@@H]1[C@H](c2ccc(C#CC3CCCC3)cc2)[C@H](CO)N1C(=O)Nc1ccc(F)cc1,inactive
15,O=C(Nc1ccc2nc3n(c(=O)c2c1)CCCCC3)c1cc([N+](=O)[O-])ccc1F,inactive
16,CCC[C@H](CN[C@@H](CNC)[C@H](C)CC)NCCc1cc(C(F)(F)F)cc(C(F)(F)F)c1,inactive
17,COc1ccc(N(C(=O)CCl)C(C(=O)NCCc2ccccc2)c2cccs2)cc1Cl (stereo not given),inactive
18,CCS(=O)(=O)c1ncc(Cl)c(C(=O)Nc2ccc(S(=O)(=O)N(C)c3ccccc3)cc2)n1,inactive
19,COc1cccc(NC(=O)Nc2nc(-c3ccc(OC)c(OC)c3)cs2)c1,inactive
20,OCC1OC(n2cnc3c(NCc4ccco4)ncnc32)C(O)C1O (stereo not given),inactive
